Assay results taken from PubChem BioAssay AID686959 (The Scripps Research Institute Molecular Screening Center, 2013).
Active and inactive are the calls of the source. No cut-off is given here; in the data, nearly all actives have IC50 up to about 8.1 µM.

Test: small molecules binding CAG repeat RNA – biochemical, fluorescence, dose response (AID 686959)
Settings: r(CAG) RNA repeat binding

SMILES | IC50
CC/C(=N\NC(=O)c1ccccc1O)c1c(O)n(C2CCCCC2)c(=O)[nH]c1=O | 452 nM (active)
O=C(N/N=C/c1c(O)n(CCC2=CCCCC2)c(=S)[nH]c1=O)c1ccccc1 | 2040 nM (active)
C/C(=N\NC(=O)c1ccccc1O)c1c(O)n(C2CCCCC2)c(=O)[nH]c1=O | 450 nM (active)
